The values that follow come from PubChem BioAssay AID1578 (Sanford-Burnham Center for Chemical Genomics, 2009).

About 3,000 (1%) of roughly 290,000 compounds were called active. Only a selection was taken, and actives are over-represented in it overall. A number with no mark means an inactive call. Cut-off read from the data, not from the text of the source: active = inhibition mostly above about 36% (no sharp cut-off); inactive = mostly below about 34%.

The experiment can be described thus: inhibition of NOD1-driven NF-kB reporter – cell-based, luminescence, uHTS, primary screen (AID 1578).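 Note: HEK-293T reporter cells stimulated with the NOD1 agonist gamma-tri-DAP.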 The following applies: NOD1-driven NF-kB luciferase reporter cells, at 4 µM, stronger effect = higher value.
A word on the inhibition: it is the drop in the measured response relative to a control, in per cent. For `CN=c1scc(-c2ccccc2F)n1/N=C/c1ccc[nH]1`, the inhibition is 101% (active).
The figure for `COc1ccc(C(=O)NCCNc2ccc([N+](=O)[O-])cc2)cc1` is -51.3%; for `CC(=O)Nc1cccc(C(=O)/C=C/c2ccc(C)cc2)c1` it is 34.7%; for `O=C(Nc1ccc(NC(=O)c2ccc(Cl)c(S(=O)(=O)N3CCOCC3)c2)cc1)c1ccccc1` it is -18.3%.
With `CNc1ccc(/C=C(\C#N)c2ccccn2)cc1[N+](=O)[O-]` the figure was -34.3%; with `Cc1cc(C(=O)O)sc1C`, -16.5%.
In the case of `CN1/C(=C\C(=O)C[n+]2ccc3ccccc3c2)C(C)(C)c2ccccc21`, the inhibition was 47% (active).
With `CCn1c(=O)c(C(=O)Nc2ccsc2C(=O)OC)c(O)c2ccccc21` the figure was -28.8%; with `CCCc1nnc(NC(=O)C23CC4CC(CC(C4)C2)C3)s1`, 0.1%.
With `COc1cc(OC)cc(C(=O)Nn2cc(C(=O)Nc3ccccc3F)c3ccccc3c2=O)c1` the figure was -16.8%.
With `CCC(C)[C@H](NC(=O)N1CCn2c1nc1ccccc12)C(=O)NCc1ccccc1` (some centres undefined) the figure was -0.4%; with `CCN(CC)C(=O)c1oc2ccc(S(=O)(=O)N3CCCCCC3)cc2c1C`, 20.9%; with `CCOC(=O)C1(CCc2ccccc2)CCN(C(=O)CCn2cnnn2)CC1`, -48%.
For the compound `O=C(O)CCCCCNC(=O)CCn1cnc2ccccc2c1=O`, the inhibition is 21.1%.
As for `N#Cc1c(N)nc(Sc2ccc(Cl)cc2)c(C#N)c1-c1ccccc1Cl`, the inhibition was 83.1% (active).
As for `Cc1cc(C(=O)N/N=C/c2ccc([N+](=O)[O-])o2)c(C)o1`, the inhibition was 1.4%.
The figure for `O=C(CC(CC(=O)c1ccccc1)c1ccccc1)c1ccccc1` is -4.1%.
`O=C(CCl)Nc1cccc(Oc2ccccc2)c1`: the inhibition is 75.3% (active).
As to `COc1cccc2cc(C(=O)NC(C)C3CCCO3)c(=O)oc12` (centres undefined), the inhibition was -27.3%.
With `O=C(Cn1ncc(Cl)c(Cl)c1=O)N1CCN(S(=O)(=O)c2ccc3ccccc3c2)CC1` the figure was 48.9%.
The figure for `Clc1ccccc1OCc1nn2c(-c3ccncc3)nnc2s1` is -2.2%; for `CCOC(=O)N1CCN(CC(O)COc2c(C)cccc2C)CC1` (centres undefined) it is 24.9%.
Turning to `CC(C)(C)NC(=O)CSc1nc2[nH]ncc2c(=O)[nH]1`, the inhibition was -22.7%.
With `O=C(N/N=C/c1ccc([N+](=O)[O-])cc1)c1cc2ccccc2o1` the figure was 2.4%; with `COc1cc2ncnc(Nc3cccc(Cl)c3)c2cc1OC`, 45.3% (active); with `Fc1ccc(-c2ccnn2-c2ccccc2)cc1`, -18.4%.
With `CC1CCCCC1NC(=O)CSc1nnc(-c2ccccc2)n1N` (centres undefined) the figure was 11.7%; with `CCOC(=O)c1cnc2nc(NCc3ccc(OC)c(OC)c3)[nH]n2c1=O`, -26.1%.
The figure for `O=C(CNC(=O)c1ccc2c(c1)OCO2)N/N=C(Br)/C=C/c1ccccc1` is 80% (active); for `CCCn1c(=O)c(C(=O)Nc2cnccn2)c(O)c2ccccc21` it is -22.7%.
Turning to `CC(=O)c1c(C)n(-c2ccc(C)cc2)c2ccc(O)cc12`, the inhibition is 33.3%.
The figure for `COc1ccc(-n2c(=O)[nH]c3cc(C(=O)NCCc4ccc(Cl)cc4)ccc3c2=O)cc1OC` is 7.4%; for `COc1ccc(NC(=O)Nc2c(C)noc2-c2ccccc2)cc1` it is -7.5%.
With `O=C(Nc1ccc(Cl)cc1)Nc1cc([N+](=O)[O-])ccc1F` the figure was 30.3%; with `O=C(NCc1ccccc1OC(F)(F)F)C1CCC(=O)N(Cc2ccccn2)C1` (centres undefined), -8%; with `COc1ccccc1NC(=S)NC(=O)C1CC1`, -18.7%.
With `CCN1/C(=C/c2ccc3ccccc3[n+]2CCCS(=O)(=O)[O-])C=Cc2cc(C)ccc21` the figure was -1.5%; with `COc1ccc(/C=C/c2ccc3cccc(O)c3n2)c(OC)c1OC`, 16.5%; with `COC(=O)c1cc(C)sc1NC(=O)CCCC(=O)O`, -19.8%.
In the case of `Cc1cc(-n2c(C)cc(C(=O)CN3C(=O)NC4(CCCC4)C3=O)c2C)no1`, the inhibition is -20.6%.
With `COc1cccc(C(=O)N/N=C/C(Br)=C/c2ccccc2)c1` the figure was 63.6% (active); with `O=c1oc2ccccc2cc1-c1cn2cccnc2n1`, -55.7%; with `COc1ccccc1NC(=S)N1CCc2cc(OC)c(OC)cc2C1`, -30%.
The figure for `CCOc1ccccc1NC(=O)Nc1cnccn1` is 11.8%; for `COC(=O)Cc1ccc(NC(=S)NCc2ccccc2OC)cc1` it is -14.6%; for `Cc1ccccc1CSCCNC(=O)CCSc1ccccc1` it is 71.3% (active).
The figure for `CCCCCCc1cc2cc(C(=O)Nc3ccc(OC)cc3)c(=O)oc2cc1O` is -7.5%.
Take `Cc1cc(C)n(C(=O)/C(C#N)=N\Nc2ccccc2[N+](=O)[O-])n1`: the inhibition is -30.2%.
With `O=C(c1cccs1)N1CCC(C(=O)N2CCN(Cc3ccc4c(c3)OCO4)CC2)CC1` the figure was -24.9%; with `Oc1ccc(-c2nc3c4c(ncn3n2)-c2ccccc2CC42CCCC2)cc1`, 99.8% (active); with `COc1cc(CNCCC2CCOC(C)(C)C2)ccc1O` (centres undefined), 12.4%.
Turning to `CCCn1c(NCc2ccco2)nc2ccccc21`, the inhibition was -16.4%.
The figure for `O=C1CCc2cc(S(=O)(=O)N3CCC(C(=O)NCc4ccccn4)CC3)ccc2N1` is -15.8%.
With `Cn1c2ccccc2c(=O)c2ccc(C#CC3(O)CCCCC3)cc21`, the inhibition is 82% (active).
With `Nc1[nH]c(N=NC(=O)c2ccccc2)c2ccccc12` the figure was -58.4%; with `O=S(=O)(NC1CC1)c1cccc(S(=O)(=O)N2CCCC2)c1`, -9.9%.
The figure for `N#C/C(=C\c1ccncc1)c1nc2c(s1)CCCC2` is -9.5%; for `C=CCOc1ccc(C(=O)/C=C2/C(=O)Nc3ccccc32)cc1` it is 1.1%.
With `CCOC(=O)C1CCCN(CCC(=O)Nc2cccc(C)c2)C1` (centres undefined) the figure was -37.8%.
Turning to `Cc1cccc(C)c1NC(=O)CSc1nnc([C@@H]2CCCN2C(=O)OC(C)(C)C)o1`, the inhibition is -0.7%.
The figure for `CC(=O)c1cccc(NC(=O)c2ccc3c(Cl)c4c(nc3c2)CCCC4)c1` is -3.3%; for `Cc1ccc(Nc2nc(N)nc(CN3CCCCCC3)n2)c(C)c1` it is -23.1%.
The figure for `CCc1cccc2c(C(=O)COC(=O)c3c(C)noc3C)c[nH]c12` is 92.9% (active); for `COc1ccc2[nH]c(=O)c(CN(CC3CCCO3)C(=S)Nc3cccc(C)c3)cc2c1` (centres undefined) it is 46.6% (active); for `COc1ccccc1N1CCN(/N=C/c2cc(Br)ccc2F)CC1` it is -42.6%.
With `CCc1cccc2c(C(=O)COC(=O)c3ccccc3)c[nH]c12` the figure was -19.8%; with `Brc1ccc(C=Nc2ccc3c(c2)OCCOCCOCCO3)s1`, -40.4%; with `O=C(O)C(=O)/C(=C\c1cccc2ccccc12)c1ccc2ccccc2n1`, 2.3%.
Regarding `Cc1ccc(S(=O)(=O)NC(C)(C)CSc2nnc(Nc3ccccc3)s2)cc1`, the inhibition is 64.7% (active).
Regarding `Nc1ccccc1Nc1cc(-c2ccccc2)nn1-c1ccccc1`, the inhibition was -20.6%.
Consider `Cc1cc(-c2ccc(/C=N/n3cnnc3)o2)ccc1Cl`, for which the inhibition is 67.4% (active).
The figure for `O=C(Nc1nnc(C(F)(F)F)s1)c1ccc(Br)s1` is 84% (active); for `COC(=O)c1cc(=O)n(Cc2ccc3c(c2)OCO3)c(=Nc2ccccc2)s1` it is 73.6% (active); for `CCc1ccc(NC(=O)CCCN2C(=S)NC(C)(C)CC2C)cc1` (centres undefined) it is -30.4%.
The figure for `Cc1ccc(CNC(=O)CCS(=O)(=O)Cc2ccc(C)cc2)cc1` is 15.8%.
The figure for `Cc1cc(C)n(-c2ccc(C(=O)Nc3sccc3C(N)=O)cc2)n1` is -77.9%.
Consider `COc1cc(/C=C2/CC/C(=C/c3ccc(O)c(OC)c3)C2=O)ccc1O`, for which the inhibition is 20.8%.
The figure for `Cc1[nH]n(-c2ccccc2)c(=O)c1/C=N/N1C(=O)c2ccc3c4c(ccc(c24)C1=O)CC3` is 90.8% (active).
With `O=C(O)CCc1[nH]c2ccccc2c1Sc1ccccc1` the figure was 2.8%; with `COc1ccc(C(=O)N2CCC(C(=O)Nc3ccc4c(c3)OCCO4)CC2)cc1`, -5.6%.
On to `CCOc1ccc(NC(=O)c2cccc(NC(=O)c3ccccc3)c2)cc1`, for which the inhibition was 4.1%.
The figure for `C=CC(=O)NC(C)(C)Cc1ccccc1` is 1.5%.
With `O=C(Nc1ccc([N+](=O)[O-])cc1)C(=O)Nc1cccc(C(=O)O)c1` the figure was 79.5% (active).
With `O=C(Nc1nc2ccc(S(=O)(=O)N3CCCC3)cc2s1)c1ccccn1` the figure was -16.1%; with `COCc1[nH]nc2c1C(c1cccc(OC)c1)C(C#N)=C(N)O2` (centres undefined), 4.9%; with `COc1ccc(NC(=O)C(NC(=O)c2ccc(=O)[nH]c2)c2ccccc2)cc1` (centres undefined), -7.3%.
Take `Cn1c(=S)[nH]c2[nH]c(=O)cnc2c1=O`: the inhibition was -2.8%.
With `Cc1ccc(OCC(=O)Nc2ccc(NC(=O)c3ccccc3)cc2)cc1C` the figure was -12.6%; with `Cc1cc(C)c(/C=C(\C#N)C(N)=S)c(C)c1`, 106% (active).
The figure for `C=CCNc1nnnc2c1sc1nc(N3CCOCC3)c3c(c12)CCCC3` is -1.1%; for `O=Cc1c(C(=O)O)n(CC(=O)O)c2ccccc12` it is -37%.
Take `COc1ccc(Nc2nc3ccccc3nc2NS(=O)(=O)c2cccs2)cc1`: the inhibition was 39.2%.
The figure for `O=C1/C(=C/c2cccs2)COc2ccccc21` is -19%; for `C=CCn1c2ccccc2c2nnc(SCCCn3c(=O)[nH]c4ccccc43)nc21` it is 60.9% (active); for `CN(CC(=O)Nc1ccc(Cl)c(Cl)c1)C1CCCCC1` it is -29.4%.
With `O=C(O)c1ccc(COc2ccc(CO)cc2Cl)cc1` the figure was -26.3%.
Regarding `COc1ccc2nc(NCCCO)[nH]c2c1`, the inhibition was -28.1%.
Take `Cc1ccc(C(=O)Nc2ccc(Br)c(C(F)(F)F)c2)cc1`: the inhibition is -51.3%.
With `Oc1ccc(/C=C/c2ccc3ccccc3n2)cc1`, the inhibition is 50.2% (active).
